Sampled rows, rich in hits. Any-hit rate of the full collection: about 2.9%.
D3 antag: blocks the human D3 dopamine receptor. P35462. D3R cells, DiscoveRx beta-arrestin luminescence, antagonist mode; hits give low values. max response, negative = inhibition, %. 2.5% of 360,000 active; in the data active = max response below about -50%; inconclusive = no clear call, values can overlap the other calls; note: % is set by controls: 0 for no effect and ±100 for the full control effect
Target sequence (P35462 whole entry, looked up): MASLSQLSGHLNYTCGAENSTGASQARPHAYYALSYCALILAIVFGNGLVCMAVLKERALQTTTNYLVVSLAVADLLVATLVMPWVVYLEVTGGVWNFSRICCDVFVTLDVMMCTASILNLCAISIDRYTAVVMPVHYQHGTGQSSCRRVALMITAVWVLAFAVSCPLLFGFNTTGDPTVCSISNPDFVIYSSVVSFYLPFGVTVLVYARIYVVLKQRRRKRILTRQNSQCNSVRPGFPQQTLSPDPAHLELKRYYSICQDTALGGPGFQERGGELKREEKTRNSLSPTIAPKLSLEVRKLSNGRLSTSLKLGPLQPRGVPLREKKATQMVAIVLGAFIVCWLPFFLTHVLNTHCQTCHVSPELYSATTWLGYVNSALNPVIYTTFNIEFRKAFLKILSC
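Cells plated overnight at 1500 cells/well, then exposed to library compounds with dopamine controls for 90 minutes at 37 degrees C. DiscoveRx reagent added for 30–60 minutes at room temperature; luminescence read, quantitative HTS format.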
D3 ag: agonists of human D3 dopamine receptor. P35462. D3R DiscoveRx beta-arrestin cells, luminescence, 90 min. max activation, %. 0.58% of 410,000 active. AID 652048; in the data active = max activation above about 30%; note: 0% is about no effect
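Cells at 1500/well, incubated overnight, then treated with pinned compounds (dopamine as control) for 90 min at 37 degrees C. DiscoveRx reagent added for 30 - 60 minutes at room temperature; luminescence read.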
TRPML1 blocker: blocks the human TRPML1 channel; Q9GZU1; TRPML1-inducible cells, Ca2+ dye fluorescence, FDSS; hits give low values; inhibition of EC80 agonist-evoked calcium signal; activity change, negative = inhibition, % (test concentration not listed); 0.02% of 390,000 active; in the data active = activity change below about -50%; inconclusive = between about -30% and that limit;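 note: stimulus is agonist 54-4 at its EC80 concentration; % is set by controls: 0 for no effect and ±100 for the full control effect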
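Calcium fluorescence in TRPML1-DL cells induced overnight with Tet: a 110 s read after compound pin addition, then a 110 s antagonist read after challenge with 54-4 at 4 uM final (EC80).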
TRPML1 ag: activates the human TRPML1 channel; TRPML1-expressing cells, Ca2+ dye fluorescence, FDSS; 0.12% of 410,000 active; AID 624414; Q9GZU1; activation, % (test concentration not listed); in the data active = activation above about 50%; inconclusive = mostly about 30% to 49%; note: 0% is about no effect
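Tetracycline-induced TRPML1-DL cells are seeded and incubated overnight before loading with a no-wash Ca2+ dye and quencher. Agonist activity is taken from the 110 s fluorescence read following compound pin-transfer on an FDSS, before EC80 54-4 challenge.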
Numbers without * were called inactive; ? = inconclusive; / = no result shown; ! = a repeat was not active.

SMILES	D3 antag	D3 ag	TRPML1 blocker	TRPML1 ag
O=c1[nH]c2ccccc2c(O)c1-[n+]1ccccc1	-17.6	31.7*	56.4	0.4
Cc1ccc(/C=C(\C#N)C(=O)Nc2c(C)cccc2C)s1	-79.9*	-9.8	6.2	1.9
COc1cc(/C=C(\C#N)c2nc3ccccc3o2)ccc1O	?	-8.2	-2.6	53.1*
N#C/C(=C\c1ccc(-c2ccc(C(=O)O)cc2)o1)c1nc2ccccc2[nH]1	6.2	-2.5	7.0	60.8*
Cc1cc(N2C(=O)C(O)=C(C(=O)c3cccs3)C2c2cccc(O)c2)no1 (configuration not stated)	10.1	0.3	1.8	-0.8
Cn1c(-c2ccsc2)c(-c2cccs2)c2cc(-c3ccc4cc[nH]c4c3)ccc21	74.0	5.7	51.2	-0.7
O=c1c2ccccc2cnn1Cc1n[nH]c(=S)n1-c1cc(Cl)cc(Cl)c1	-56.8*	-7.1	-2.1	1.5
c1ccc(SCCOCCN2CCOCC2)cc1	-7.0	-20.5	-17.9	0.4
CCCNC(=O)C1(C)CCN(Cc2ccc3ccccc3c2Br)C1 (configuration not stated)	-51.4*	-27.5	24.3	-0.4
CN(C)c1ccc(C=C2C(=O)c3ccccc3C2=O)cc1	/	/	/	50.9*
COc1ccc(C(=O)NCC(=O)OCC(=O)c2ccc3ccccc3c2)cc1	/	/	/	0.1
CC(C)NC(=O)COc1coc(CN2CCN(c3cccc(Cl)c3)CC2)cc1=O	7.8	-7.3	-12.6	-0.4
c1ccc(-c2nc3ccccc3[nH]2)nc1	-14.6	-7.0	-9.8	-0.5
CCc1cccc(C)c1NC(=O)c1ccc2c(c1)CCN2S(=O)(=O)CC	/	-4.2	3.0	-1.1
COc1ccc(OCCSc2ncccn2)cc1	-16.6	-3.2	-7.7	0.4
CCC(C)Nc1nc(Cl)nc(N(C#N)CN2C(=O)c3ccccc3S2(=O)=O)n1 (configuration not stated)	-70.9*	-2.5	-4.0	6.4
O=C1/C(=C/c2ccc(N3CCCC3)cc2)NC(=S)N1C1CC1	-20.8	-6.7	-8.5	50.1*
CCOC(=O)/C(=C\c1ccc(N2CCC(c3ccccc3)=N2)cc1)C(C)=O	-4.6	-18.0	1.0	?
CC1(C)OC(=O)C=C[C@]2(C)[C@H]3CC[C@@]4(C)[C@H](c5ccoc5)OC(=O)[C@H]5O[C@]54[C@]3(C)C(=O)C[C@@H]12	13.0	-2.5	18.3	1.0
COc1ccc(/C=C2\CN(Cc3ccccc3)C/C(=C\c3ccc(OC)c(O)c3)C2=O)cc1O	-53.4*	-15.9	12.8	3.2
COc1ccccc1NC(=O)c1cc2ccccc2o/c1=N\O	-21.1	-4.0	4.1	-0.9
Cc1cc(Sc2ncnc(N)c2[N+](=O)[O-])ncn1	-70.9*	-26.8	11.8	-1.1
COc1ccc(CCNC(=O)c2c(C)oc3nc(C)nc(N4CCOCC4)c23)cc1OC	/	1.8	-0.5	-0.1
CCOC(=O)C1CCCN(c2c(C(=O)c3ccc(C)cc3)cnc3ccc(OCC)cc23)C1 (configuration not stated)	/	8.1	8.3	1.3
CNC(=O)c1nnsc1S(=O)(=O)c1ccc(Cl)cc1	-110.0*	-19.1	-28.2	2.6
SMILES	D3 antag	D3 ag	TRPML1 blocker	TRPML1 ag
Cc1cccc(N2CCN(C(=O)Cn3ncc4c3-c3cc(C)ccc3OC4)CC2C)c1 (configuration not stated)	/	32.1*	10.9	0.4
CC(C)[C@@H](C(=O)NCC1CCC(C(=O)O)CC1)n1nnc2ccccc2c1=O (some centres not stated)	-56.8*	-3.9	32.4	0.2
CCc1ccc(C2CC(=O)c3c([nH]c(C(=O)OCCOc4ccccc4)c3C)C2)cc1 (configuration not stated)	/	3.6	-2.1	0.1
O=C(Cc1ccccc1)NCC(=O)OCC(=O)c1ccc2ccccc2c1	/	/	/	-0.8
Cc1ccc(C(=O)Nc2nnc(S(=O)(=O)N3CCOCC3)s2)cc1	-57.3*	-9.1	-5.3	0.7
O=C(/C=C/c1ccc(Br)cc1)NC(=S)Nc1ccc(S(=O)(=O)Nc2nccs2)cc1	-52.8*	-24.7	-14.1	0.4
COc1ccc(NS(=O)(=O)c2ccc(NC(=S)NC(=O)c3ccc(Br)cc3)cc2)nn1	-53.1*	-16.5	-20.0	-0.1
CC1(C)[C@@H](O)CC[C@]2(C)C3C(O)C=C4[C@H]5C[C@@](C)(CO)CC[C@]5(C)CC[C@]4(C)[C@]3(C)CC[C@@H]12 (some centres not stated)	53.4	65.2*	-14.9	-0.7
O=C(C[N+]12CN3CN(CN(C3)C1)C2)c1ccc(I)cc1	/	/	/	-0.1
COc1ccc(-c2nc(S(=O)(=O)c3ccccc3)c(NCCCN3CCOCC3)o2)cc1	-56.9*	-5.3	9.2	-0.7

Screens from PubChem BioAssay.
